Test systems include SR leukemia; OVCAR-8 ovarian; OVCAR-5 ovarian; OVCAR-4 ovarian; SK-OV-3 ovarian; IGROV1 ovarian; HS 578T breast; NCI/ADR-RES ovarian; T-47D breast; MDA-MB-435 melanoma; SW-620 colon; MCF7 breast; HCT-116 colon; HCC-2998 colon; KM12 colon; OVCAR-3 ovarian; BT-549 breast; RPMI-8226 leukemia.
Assay in all cases: NCI-60 one-dose screen, 48 h (100 = growth as untreated, 0 = no growth, -100 = all killed)
Holding throughout (conditions): 10 µM unless noted

About 83,000 compounds went through this panel and 20% of them were active in at least one assay; those are over-represented in the sample as a whole.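 Cells were grown in 96-well plates and exposed to the test compound at a single concentration for 48 hours; results are reported as percent growth, with values below 10 considered active.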 Unmarked numbers belong to inactive results. Activity calls are given as the source filed them.

Among the data in PubChem BioAssay (NCI) are growth values, retold here.

On to `CCNC(=O)N1CCc2cc(OC)c(OCCc3ccc(OC)cc3)cc2C1c1ccc(Cl)cc1C` (stereo not drawn), for which the growth in the experiment on SR leukemia is 6.29% (active); in the experiment with OVCAR-8 ovarian, 27.3%; in the experiment on OVCAR-5 ovarian it was 32.9%; with OVCAR-4 ovarian, 51.7%; in the experiment on SK-OV-3 ovarian it was 54.9%; in the experiment on IGROV1 ovarian it was 23.4%. The growth was 1.75% (active) in the experiment with HS 578T breast; 13.5% in the experiment with NCI/ADR-RES ovarian; 57% with T-47D breast; 15.9% with MDA-MB-435 melanoma; 21.4% in the experiment with SW-620 colon; 16.3% in the experiment on MCF7 breast. In addition, the growth is 9.84% (active) with HCT-116 colon, 17.1% with HCC-2998 colon and 16.5% in the experiment with KM12 colon.

On to `CS(=O)(=O)Nc1cc(-c2ccc3ncc(C#N)c(NCc4cccc(F)c4)c3c2)cnc1Cl`, for which the growth in the experiment on SR leukemia is 2.9% (active); with OVCAR-8 ovarian it was 7.95% (active); with OVCAR-5 ovarian, 16.4%; in the experiment with OVCAR-4 ovarian, 11.3%; with SK-OV-3 ovarian, -18.2% (active); with IGROV1 ovarian, -42.5% (active). The growth in the experiment with OVCAR-3 ovarian was 2.49% (active); in the experiment on HS 578T breast, -24.8% (active); in the experiment with NCI/ADR-RES ovarian, 23.4%; with T-47D breast, 0.599% (active); in the experiment with MDA-MB-435 melanoma, 5.21% (active); with SW-620 colon, 6.55% (active). For the same molecule, the growth in the experiment on MCF7 breast was 0.85% (active); in the experiment on HCT-116 colon it was 4.35% (active); in the experiment with HCC-2998 colon, -25.1% (active); in the experiment on KM12 colon, 6.28% (active).

For the molecule `CC(C)(C)c1ccc(C(=O)Nc2nc3ccc(O)cc3s2)cc1`, the growth in the experiment on SR leukemia was 24.7%; with OVCAR-8 ovarian, 30.6%; with OVCAR-5 ovarian, 69.6%; with OVCAR-4 ovarian, 46.3%; in the experiment on SK-OV-3 ovarian, 78.6%; in the experiment with IGROV1 ovarian, 47.7%. The growth is 57.6% in the experiment on OVCAR-3 ovarian; 77.3% in the experiment on HS 578T breast; 40.9% in the experiment with NCI/ADR-RES ovarian; 28.5% in the experiment on T-47D breast; 62.9% in the experiment with BT-549 breast; 34.3% in the experiment on MDA-MB-435 melanoma. Also, the growth in the experiment on SW-620 colon was 14.2%; in the experiment on MCF7 breast, 15.8%; in the experiment with HCT-116 colon it was 45.6%; in the experiment with KM12 colon it was 14%.

In the case of `CN1CCN(Cc2ccc(NC(=O)c3cncc(C#Cc4cnc5ccc(NCCCO)nn45)c3)cc2C(F)(F)F)CC1`, the growth in the experiment with SR leukemia was -15.6% (active); with OVCAR-8 ovarian, -8.06% (active); in the experiment on OVCAR-5 ovarian, 4.78% (active); with OVCAR-4 ovarian, -19.9% (active); with SK-OV-3 ovarian, -47.5% (active); with IGROV1 ovarian, 9.68% (active). Also, the growth in the experiment on HS 578T breast was -26.5% (active); in the experiment on NCI/ADR-RES ovarian, 74.1%; in the experiment with T-47D breast it was 1.95% (active); in the experiment on BT-549 breast it was -81.5% (active); with MDA-MB-435 melanoma, -39.8% (active); with SW-620 colon, -34.6% (active). Moreover, the growth was -34.5% (active) in the experiment with MCF7 breast, -83.6% (active) in the experiment on HCT-116 colon, -9.99% (active) in the experiment with HCC-2998 colon and -12.1% (active) in the experiment with KM12 colon.

Turning to `COc1cc(OC)cc(C(=O)Nc2sc3c(c2C(N)=O)CCC(=O)C3)c1`, the growth in the experiment with RPMI-8226 leukemia was 1.86% (active); with OVCAR-8 ovarian, 42.1%; in the experiment on OVCAR-5 ovarian, 48.3%; with SK-OV-3 ovarian, 106%; in the experiment with IGROV1 ovarian, 48.8%; in the experiment with OVCAR-3 ovarian it was 14.8%. Moreover, the growth is 23.7% in the experiment on HS 578T breast; 53.9% in the experiment on NCI/ADR-RES ovarian; 7.67% (active) in the experiment on T-47D breast; 11.1% in the experiment with BT-549 breast; 41.7% in the experiment with MDA-MB-435 melanoma; 18.6% in the experiment with SW-620 colon. Besides, the growth in the experiment on MCF7 breast is 24.4%; in the experiment with HCT-116 colon it was 7.89% (active); in the experiment with HCC-2998 colon, 88.3%; in the experiment on KM12 colon, 12%.

Regarding `CCOC(=O)c1c(Nc2ccccc2)nn2c(-c3ccc(OC)cc3)ccnc12`, the growth in the experiment with SR leukemia was 76.7%; in the experiment on OVCAR-8 ovarian, 94.3%; in the experiment on OVCAR-5 ovarian, 90.9%; in the experiment on OVCAR-4 ovarian it was 98.7%; in the experiment with SK-OV-3 ovarian it was 101%; in the experiment on IGROV1 ovarian it was 101%. Also, the growth with HS 578T breast is 79.7%; in the experiment on NCI/ADR-RES ovarian, 88.1%; with T-47D breast, 75.1%; in the experiment on BT-549 breast it was 127%; in the experiment with MDA-MB-435 melanoma it was 90.4%; in the experiment on SW-620 colon it was 95.1%. The growth with MCF7 breast is 89.9%; with HCT-116 colon, 71.7%; in the experiment on HCC-2998 colon it was 95.7%; in the experiment with KM12 colon, 73.9%.

On to `Cc1occc1-c1nc2s/c(=C/c3ccc(-c4cc(C(F)(F)F)ccc4Cl)o3)c(=O)n2n1`, for which the growth in the experiment on SR leukemia is 101%; in the experiment on OVCAR-8 ovarian, 103%; in the experiment with OVCAR-5 ovarian, 105%; with OVCAR-4 ovarian, 102%; in the experiment with SK-OV-3 ovarian, 110%; with IGROV1 ovarian it was 103%. Also, the growth in the experiment on HS 578T breast is 98.1%; in the experiment on NCI/ADR-RES ovarian it was 109%; with T-47D breast, 92.7%; with BT-549 breast it was 108%; in the experiment on MDA-MB-435 melanoma, 101%; with SW-620 colon it was 101%. In addition, the growth in the experiment with MCF7 breast is 90%; in the experiment on HCT-116 colon, 102%; with HCC-2998 colon it was 106%; in the experiment on KM12 colon, 99.9%.

For the molecule `O=C(Nc1cccc(Cl)c1)Nc1nc2ccc([N+](=O)[O-])cc2o1`, the growth in the experiment with SR leukemia was 50.8%; with OVCAR-8 ovarian, 6.36% (active); in the experiment with OVCAR-5 ovarian, 47.7%; in the experiment on OVCAR-4 ovarian, -3.53% (active); in the experiment with SK-OV-3 ovarian, 12.9%; with IGROV1 ovarian, 20.8%. For the same molecule, the growth is -13.9% (active) in the experiment with OVCAR-3 ovarian; 36.4% with HS 578T breast; 10.4% in the experiment with NCI/ADR-RES ovarian; 24% with BT-549 breast; 19.2% in the experiment on MDA-MB-435 melanoma; 7.83% (active) in the experiment with SW-620 colon. For the same molecule, the growth in the experiment with MCF7 breast was 12.1%; in the experiment with HCT-116 colon it was 5.21% (active); with HCC-2998 colon, 24.3%; in the experiment on KM12 colon it was 7.17% (active).

For the molecule `CC(C)(C)n1nnnc1C(Nc1cccc2c1OCO2)c1cc2cccc3ccc4cccc1c4c32` (stereo not drawn), the growth in the experiment with SR leukemia was 82.3%; with OVCAR-8 ovarian it was 90%; with OVCAR-5 ovarian it was 91.9%; in the experiment on OVCAR-4 ovarian, 79.2%; in the experiment on SK-OV-3 ovarian, 94.5%; in the experiment with IGROV1 ovarian, 81.2%. Also, the growth in the experiment on HS 578T breast is 88.7%; in the experiment with NCI/ADR-RES ovarian, 83.5%; in the experiment with T-47D breast it was 65.9%; in the experiment on BT-549 breast, 130%; in the experiment with MDA-MB-435 melanoma, 84.2%; in the experiment with SW-620 colon, 88.8%. Moreover, the growth is 64.9% in the experiment on MCF7 breast, 63% in the experiment on HCT-116 colon, 98.7% in the experiment on HCC-2998 colon and 95.4% in the experiment on KM12 colon.
